Here are results for 15 molecules from PubChem BioAssay (NCI).

Holding throughout (test): NCI-60 one-dose screen, 48 h (100 = growth as untreated, 0 = no growth, -100 = all killed)
The test system of one assay is DU-145 prostate. The note with it: 10 µM unless noted.
In the next assay the test system is K-562 leukemia. The note with it: 10 µM unless noted.
A further assay concerns MALME-3M melanoma. The note with it: 10 µM unless noted.
For a further assay, the system named is MDA-MB-231 breast. Conditions: 10 µM unless noted.
In a further assay the test system is RXF 393 renal. The note with it: 10 µM unless noted.
For the next assay, the system named is SF-268 CNS. Conditions: 10 µM unless noted.
In another assay the test system is SF-295 CNS. Conditions: 10 µM unless noted.
The subject of another assay is SF-539 CNS. The note with it: 10 µM unless noted.
Another assay relates to UACC-257 melanoma. The note with it: 10 µM.
In another assay the test system is M14 melanoma. Conditions: 10 µM unless noted.

About 83,000 compounds went through this panel and 20% of them were active in at least one assay; those are over-represented in the sample as a whole.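 Values shown are percent growth following 48 h exposure of cells in 96-well plates to a single concentration of compound; below 10 was considered active.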 Values without a mark were called inactive. Calls of active or inactive are those of the source.

For `O=C(Nc1ccc(F)c(Cl)c1)c1n[nH]c(=O)c2ccccc12`, the growth is 131% with DU-145 prostate; 99.8% with K-562 leukemia; 125% with MALME-3M melanoma; 98.3% in the assay with MDA-MB-231 breast; -29.4% (active) in the assay on RXF 393 renal; 99.4% with SF-268 CNS. The results for the growth with SF-295 CNS and in the assay with SF-539 CNS were 84.8% and 124%, respectively.

As for `COc1cc2c(cc1OCCCCn1c(-c3cc(=O)c4ccccc4o3)nc3ccccc31)N=C[C@@H]1CCCN1C2=O`, the growth in the assay on DU-145 prostate is 118%; with K-562 leukemia, 72.3%; in the assay with MALME-3M melanoma it was 109%; in the assay with MDA-MB-231 breast, 87.7%; in the assay with RXF 393 renal it was 51.3%; with SF-268 CNS, 107%. Besides, the growth in the assay on SF-295 CNS was 113%; with SF-539 CNS, 118%.

As to `O=C(NCCc1c[nH]c2ccccc12)C1Cc2ccccc2CN1C(=O)c1ccco1` (centres undefined), the growth is 114% with DU-145 prostate; 71.5% in the assay on K-562 leukemia; 96.2% in the assay on MALME-3M melanoma; 96.2% with MDA-MB-231 breast; 154% in the assay on RXF 393 renal; 111% in the assay on SF-268 CNS. Moreover, the growth in the assay with SF-295 CNS was 113%; in the assay on SF-539 CNS it was 103%.

Regarding `CCn1cc(C(=O)O)c(=O)c2cc(F)c(N3CCN(S(=O)(=O)c4c(C)cc(C)cc4C)CC3)cc21`, the growth in the assay with DU-145 prostate was 99.5%; in the assay on K-562 leukemia, 79.9%; in the assay with MALME-3M melanoma, 90.3%; with MDA-MB-231 breast, 83.7%; in the assay on RXF 393 renal, 88.9%; in the assay on SF-268 CNS, 83.7%. Further, the growth with SF-295 CNS was 48.4%; in the assay on SF-539 CNS, 79.9%; with UACC-257 melanoma it was 106%.

For the molecule `CN1C(=O)[C@H]2c3c1cccc3[C@@]13NC(=O)O[C@H]1[C@H](CCC3(C)C)C2(C)C`, the growth in the assay with DU-145 prostate is 106%; in the assay on K-562 leukemia, 82.6%; in the assay on MALME-3M melanoma, 110%; in the assay on MDA-MB-231 breast, 88.6%; in the assay on RXF 393 renal it was 101%; in the assay with SF-268 CNS, 95.2%. Also, the growth was 75% in the assay on SF-295 CNS, 98% with SF-539 CNS and 104% in the assay with UACC-257 melanoma.

For the molecule `COC1=CC(c2ccc[nH]2)=N/C1=C\c1[nH]c(C)c(C(=O)CCCCC(=O)NCc2ccccc2)c1C`, the growth in the assay on DU-145 prostate was 17%; in the assay with K-562 leukemia, 74.5%; in the assay with MALME-3M melanoma, 76.7%; in the assay with MDA-MB-231 breast, -30.5% (active); in the assay on RXF 393 renal, -72.3% (active); with SF-268 CNS, 54.9%. The growth in the assay on SF-295 CNS was 51.2%; in the assay with SF-539 CNS, 56.6%; in the assay on UACC-257 melanoma it was 86.9%.

Consider `COc1cc(-c2nc(-c3nc4ccccc4[nH]3)cc3c2[nH]c2ccccc23)cc(OC)c1OC`, for which the growth was 53.8% in the assay with DU-145 prostate; 31.9% in the assay with K-562 leukemia; 32.7% in the assay with MALME-3M melanoma; 61.3% in the assay with MDA-MB-231 breast; 70.6% in the assay with RXF 393 renal; 47.8% in the assay on SF-268 CNS. Further, the growth is 1.13% (active) in the assay with SF-295 CNS, 68.4% with SF-539 CNS, 41.7% with UACC-257 melanoma and 23.4% in the assay with M14 melanoma.

Take `Cc1cccc(-n2c(C)nc3ccc(NC(=O)NCCCl)cc3c2=O)c1`: the growth with DU-145 prostate was 104%; in the assay on K-562 leukemia, 112%; with MALME-3M melanoma, 115%; with MDA-MB-231 breast, 111%; with RXF 393 renal it was 102%; with SF-268 CNS it was 95.1%. Further, the growth was 99.6% in the assay on SF-295 CNS, 99% in the assay on SF-539 CNS and 97.2% in the assay on UACC-257 melanoma.

`c1ccc([P+](CCC[P+](c2ccccc2)(c2ccccc2)c2ccccc2)(c2ccccc2)c2ccccc2)cc1`: the growth with DU-145 prostate is 86.7%; in the assay on K-562 leukemia, 23.2%; in the assay on MALME-3M melanoma, 65.6%; in the assay on MDA-MB-231 breast it was 93.7%; in the assay with RXF 393 renal it was 104%; in the assay on SF-268 CNS, 69.2%. Further, the growth in the assay on SF-295 CNS is 73.4%; in the assay on SF-539 CNS, 88%; in the assay on UACC-257 melanoma it was 37%; in the assay with M14 melanoma, 80.9%.

As to `COc1cc(NC(=O)CSc2nc3ccc(C)cc3c(=O)n2-c2ccccc2)cc(OC)c1OC`, the growth in the assay on DU-145 prostate is 110%; in the assay with K-562 leukemia, 87.1%; in the assay on MALME-3M melanoma it was 90.5%; in the assay with MDA-MB-231 breast, 77.3%; in the assay on RXF 393 renal, 86.2%; with SF-268 CNS, 86.2%. The growth was 92.2% with SF-295 CNS, 93.6% with SF-539 CNS and 83% in the assay with UACC-257 melanoma.

Take `CN(C)C1CCC(NC2=CC(=O)C=CC2=O)CC1` (centres undefined): the growth is 107% in the assay on DU-145 prostate; 111% in the assay with K-562 leukemia; 115% with MALME-3M melanoma; 109% in the assay on MDA-MB-231 breast; 118% with RXF 393 renal; 99.9% in the assay on SF-268 CNS. Besides, the growth with SF-295 CNS is 128%; with SF-539 CNS it was 112%.

Take `C=C1C(=O)O[C@H]2[C@H]1CC/C(COC(=O)NCCc1cccc(OC)c1)=C\CC[C@@]1(C)O[C@@H]21`: the growth was 16.5% in the assay on DU-145 prostate; 11.5% in the assay with K-562 leukemia; 85.3% with MALME-3M melanoma; 29.4% with MDA-MB-231 breast; -2.81% (active) in the assay on RXF 393 renal; 55.4% in the assay with SF-268 CNS. The growth in the assay with SF-295 CNS is 89.2%; in the assay with SF-539 CNS, 38.9%.

`O=C(CCl)NCCNc1nccc(Nc2ccc(S(=O)(=O)Nc3ccccn3)cc2)n1`: the growth was 14.4% in the assay with DU-145 prostate; 17% in the assay with K-562 leukemia; 10.2% in the assay on MALME-3M melanoma; 2.46% (active) in the assay on MDA-MB-231 breast; 36.9% in the assay with RXF 393 renal; 9.86% (active) in the assay with SF-268 CNS. Besides, the growth with SF-295 CNS is 36.2%; with SF-539 CNS, -15.2% (active); in the assay with UACC-257 melanoma, 31.5%; in the assay with M14 melanoma, 3.17% (active).

For `COc1cc(/C=C2\CCCC3=C2NC(C)=NC3c2cc(OC)c(OC)c(OC)c2)cc(OC)c1OC` (centres undefined), the growth in the assay with DU-145 prostate is 4.92% (active); with K-562 leukemia it was 11.1%; in the assay with MALME-3M melanoma it was 30.2%; with MDA-MB-231 breast it was 13%; with RXF 393 renal it was 22.7%; in the assay with SF-268 CNS it was 21.2%. Besides, the growth in the assay with SF-295 CNS was -25% (active); in the assay with SF-539 CNS, 13.5%; in the assay with UACC-257 melanoma it was 43.8%; in the assay on M14 melanoma, -42% (active).

On to `Cn1c(-c2nonc2NC(=O)c2ccc(F)cc2)nc2ccccc21`, for which the growth in the assay with DU-145 prostate is 107%; with K-562 leukemia it was 9.03% (active); with MALME-3M melanoma it was 123%; in the assay on MDA-MB-231 breast, 129%; in the assay on RXF 393 renal, 109%; with SF-268 CNS, 109%. For the same molecule, the results for the growth with SF-295 CNS, in the assay with SF-539 CNS and in the assay on UACC-257 melanoma were 98.5%, 103% and 97.2%, respectively.
